# The entries come from a sample that favours the strongest signals as a whole.
# Legend:
# Assay in all cases: glycan array binding signal (z-score within array); higher = stronger binding
# [1] = tested on: Gal(a1-3)Gal(b1-4)GlcNAc(b1-3)GalNAc; details: glycan notation: IUPAC condensed, linker removed
# In short: (§1)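 Glycan array data were curated from 3228 arrays in the Consortium for Functional Glycomics database and kept only where the protein sequence was available. Glycan names were converted to IUPAC-condensed notation, and columns mapping to the same glycan were averaged. The binding signal is a within-array Z-score, averaged across arrays of the same protein sequence at different concentrations or buffers and across linkers. Negative Z-scores can be read as non-binding.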
# Gal(a1-3)Gal(b1-4)GlcNAc = details: glycan notation: IUPAC condensed, linker removed
# In short: as §1
# Gal(a1-3)Gal = details: glycan notation: IUPAC condensed, linker removed
# In short: as §1
# [2] = tested on: Gal(a1-4)Gal(b1-4)GlcNAc(b1-3)Gal(b1-4)Glc; details: glycan notation: IUPAC condensed, linker removed
# In short: as §1
# Gal(a1-3)Gal(b1-4)Glc = details: glycan notation: IUPAC condensed, linker removed
# In short: as §1
# Gal(a1-3)GalNAc = details: glycan notation: IUPAC condensed, linker removed
# In short: as §1
# [3] = tested on: Gal(a1-3)Gal(b1-4)[Fuc(a1-3)]GlcNAc(b1-2)Man(a1-3)[Gal(a1-3)Gal(b1-4)[Fuc(a1-3)]GlcNAc(b1-2)Man(a1-6)]Man(b1-4)GlcNAc(b1-4)GlcNAc; details: glycan notation: IUPAC condensed, linker removed; mutation: R125K
# In short: as §1
# [4] = tested on: Gal(a1-3)Gal(b1-4)[Fuc(a1-3)]GlcNAc; details: glycan notation: IUPAC condensed, linker removed; mutation: R125K
# In short: as §1
# [5] = tested on: Gal(a1-3)[Gal(a1-4)]Gal(b1-4)GlcNAc; details: glycan notation: IUPAC condensed, linker removed
# In short: as §1
# Gal(a1-4)Gal(b1-4)Gal = details: glycan notation: IUPAC condensed, linker removed
# In short: as §1
# PILRb (Mus musculus), Q2YSF2, sequence (Q2YSF2 entry or part of it): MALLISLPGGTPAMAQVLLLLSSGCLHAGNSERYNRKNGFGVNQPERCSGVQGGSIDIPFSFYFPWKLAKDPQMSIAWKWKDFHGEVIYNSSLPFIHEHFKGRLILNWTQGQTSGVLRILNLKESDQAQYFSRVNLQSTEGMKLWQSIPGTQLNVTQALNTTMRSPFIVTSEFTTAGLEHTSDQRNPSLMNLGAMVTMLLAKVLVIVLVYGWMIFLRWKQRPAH
# CHT (Homo sapiens), sequence (chain, as listed by the source): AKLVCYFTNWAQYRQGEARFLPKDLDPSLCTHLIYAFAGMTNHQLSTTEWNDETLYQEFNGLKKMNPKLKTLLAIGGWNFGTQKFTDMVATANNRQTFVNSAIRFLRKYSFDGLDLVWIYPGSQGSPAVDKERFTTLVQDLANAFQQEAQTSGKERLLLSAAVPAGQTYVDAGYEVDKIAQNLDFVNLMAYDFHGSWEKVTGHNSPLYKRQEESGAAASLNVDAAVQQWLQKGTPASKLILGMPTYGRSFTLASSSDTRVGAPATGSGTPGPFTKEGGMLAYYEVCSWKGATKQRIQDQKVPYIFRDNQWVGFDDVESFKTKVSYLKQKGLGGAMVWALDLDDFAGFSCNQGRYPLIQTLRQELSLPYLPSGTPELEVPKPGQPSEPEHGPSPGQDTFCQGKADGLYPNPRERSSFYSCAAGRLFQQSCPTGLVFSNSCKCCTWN
# C3b (Homo sapiens), P01024, sequence (P01024 23-667): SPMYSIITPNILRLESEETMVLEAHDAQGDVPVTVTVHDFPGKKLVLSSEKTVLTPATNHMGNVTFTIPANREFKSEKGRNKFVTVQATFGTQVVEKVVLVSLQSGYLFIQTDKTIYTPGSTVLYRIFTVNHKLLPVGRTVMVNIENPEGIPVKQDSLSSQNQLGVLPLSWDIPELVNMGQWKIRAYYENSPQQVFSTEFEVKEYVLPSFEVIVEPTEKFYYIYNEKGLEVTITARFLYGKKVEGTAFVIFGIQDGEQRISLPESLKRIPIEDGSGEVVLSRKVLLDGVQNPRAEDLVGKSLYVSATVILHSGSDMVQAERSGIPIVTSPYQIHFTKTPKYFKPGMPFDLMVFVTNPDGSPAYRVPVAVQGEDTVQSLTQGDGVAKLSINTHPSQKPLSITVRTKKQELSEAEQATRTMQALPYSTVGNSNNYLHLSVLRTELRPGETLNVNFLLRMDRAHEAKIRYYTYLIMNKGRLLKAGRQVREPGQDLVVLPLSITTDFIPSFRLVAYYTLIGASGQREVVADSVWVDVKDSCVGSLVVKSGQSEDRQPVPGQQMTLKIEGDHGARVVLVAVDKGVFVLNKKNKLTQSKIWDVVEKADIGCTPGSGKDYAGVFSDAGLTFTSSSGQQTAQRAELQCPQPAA
# 6RG (Lolium perenne), B9U140, sequence (B9U140 entry or part of it): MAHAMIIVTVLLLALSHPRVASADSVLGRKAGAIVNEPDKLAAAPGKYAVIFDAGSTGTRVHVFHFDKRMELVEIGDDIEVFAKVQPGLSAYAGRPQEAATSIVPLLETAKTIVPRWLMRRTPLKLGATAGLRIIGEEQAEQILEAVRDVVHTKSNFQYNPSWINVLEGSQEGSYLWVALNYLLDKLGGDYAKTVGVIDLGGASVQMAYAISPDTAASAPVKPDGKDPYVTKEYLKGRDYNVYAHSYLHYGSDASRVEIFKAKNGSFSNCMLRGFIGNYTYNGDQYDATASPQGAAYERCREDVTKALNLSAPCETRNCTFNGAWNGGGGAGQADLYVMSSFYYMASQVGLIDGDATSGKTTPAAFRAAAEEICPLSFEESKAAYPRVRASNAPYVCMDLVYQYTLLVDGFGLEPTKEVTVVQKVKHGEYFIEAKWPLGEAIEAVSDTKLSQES
# 6RG (Lolium perenne), sequence (chain, as listed by the source): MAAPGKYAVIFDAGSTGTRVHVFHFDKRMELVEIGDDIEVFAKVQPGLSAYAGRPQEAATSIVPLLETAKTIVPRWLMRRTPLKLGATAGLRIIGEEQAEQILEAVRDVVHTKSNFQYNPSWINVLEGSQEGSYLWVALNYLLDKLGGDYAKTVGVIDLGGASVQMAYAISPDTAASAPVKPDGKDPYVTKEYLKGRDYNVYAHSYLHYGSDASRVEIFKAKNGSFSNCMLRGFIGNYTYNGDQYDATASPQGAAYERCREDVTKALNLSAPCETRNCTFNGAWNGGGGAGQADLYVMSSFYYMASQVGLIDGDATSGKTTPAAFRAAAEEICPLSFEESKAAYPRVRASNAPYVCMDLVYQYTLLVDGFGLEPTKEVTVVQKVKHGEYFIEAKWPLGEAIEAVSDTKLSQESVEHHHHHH
# Avaren (Actinomycete K97), sequence (chain, as listed by the source): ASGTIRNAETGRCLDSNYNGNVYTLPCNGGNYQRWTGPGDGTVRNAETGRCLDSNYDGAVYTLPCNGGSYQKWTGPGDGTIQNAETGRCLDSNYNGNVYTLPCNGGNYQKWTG
# Aggrecan (Rattus norvegicus), NP_071526, sequence (chain, as listed by the source): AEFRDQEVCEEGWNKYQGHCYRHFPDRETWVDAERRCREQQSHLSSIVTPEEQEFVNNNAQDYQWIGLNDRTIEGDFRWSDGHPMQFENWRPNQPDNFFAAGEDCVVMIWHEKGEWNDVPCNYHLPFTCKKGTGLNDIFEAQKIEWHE
# wLAT-1A (Homo sapiens), Q01650, sequence (Q01650 whole entry): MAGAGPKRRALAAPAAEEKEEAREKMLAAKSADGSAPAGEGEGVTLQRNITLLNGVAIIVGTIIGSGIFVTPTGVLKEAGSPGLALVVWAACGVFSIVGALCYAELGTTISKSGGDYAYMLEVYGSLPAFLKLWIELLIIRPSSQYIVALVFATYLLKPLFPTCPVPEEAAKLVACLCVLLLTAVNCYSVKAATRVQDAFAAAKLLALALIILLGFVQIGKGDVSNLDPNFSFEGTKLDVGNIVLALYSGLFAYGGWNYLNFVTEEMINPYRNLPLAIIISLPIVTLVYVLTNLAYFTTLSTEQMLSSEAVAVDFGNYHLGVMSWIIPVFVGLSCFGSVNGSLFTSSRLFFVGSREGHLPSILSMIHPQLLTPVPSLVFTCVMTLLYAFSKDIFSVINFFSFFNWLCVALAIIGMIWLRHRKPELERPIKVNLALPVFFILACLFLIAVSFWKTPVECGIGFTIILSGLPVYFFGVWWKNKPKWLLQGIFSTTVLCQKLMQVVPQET
# PILRa (Mus musculus), Q2YSF3, sequence (Q2YSF3 entry or part of it): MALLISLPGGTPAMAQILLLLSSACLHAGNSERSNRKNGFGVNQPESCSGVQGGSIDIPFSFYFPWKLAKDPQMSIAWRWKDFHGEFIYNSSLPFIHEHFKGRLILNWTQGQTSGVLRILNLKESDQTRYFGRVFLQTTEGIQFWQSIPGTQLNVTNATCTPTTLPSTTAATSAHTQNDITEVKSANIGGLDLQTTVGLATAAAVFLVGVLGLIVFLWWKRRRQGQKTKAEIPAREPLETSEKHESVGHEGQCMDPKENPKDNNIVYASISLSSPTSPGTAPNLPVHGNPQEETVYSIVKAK
substance,measurement,setting,value
"PILRb (Mus musculus), Q2YSF2",glycan array binding signal (z-score),[1],-0.089
same,glycan array binding signal (z-score),Gal(a1-3)Gal(b1-4)GlcNAc,-0.363
same,glycan array binding signal (z-score),Gal(a1-3)Gal,2.68
"Aggrecan (Rattus norvegicus), NP_071526",glycan array binding signal (z-score),[2],-0.204
"PILRa (Mus musculus), Q2YSF3",glycan array binding signal (z-score),Gal(a1-3)Gal(b1-4)Glc,0.145
"wLAT-1A (Homo sapiens), Q01650",glycan array binding signal (z-score),Gal(a1-3)GalNAc,0.501
"6RG (Lolium perenne), B9U140",glycan array binding signal (z-score),Gal(a1-3)Gal(b1-4)Glc,-0.272
"Siglec-8 (Homo sapiens), Q9NYZ4",glycan array binding signal (z-score),[3],1.51
same,glycan array binding signal (z-score),[4],-0.444
same,glycan array binding signal (z-score),[5],-0.14
6RG (Lolium perenne),glycan array binding signal (z-score),Gal(a1-4)Gal(b1-4)Gal,6.25
CHT (Homo sapiens),glycan array binding signal (z-score),"[5]; mutation: D138V, E140I",-0.162
same,glycan array binding signal (z-score),"Gal(a1-4)Gal(b1-4)Gal; mutation: D138V, E140I",-0.141
"C3b (Homo sapiens), P01024",glycan array binding signal (z-score),Gal(a1-3)Gal(b1-4)Glc,1.67
same,glycan array binding signal (z-score),Gal(a1-3)Gal,2.77
Avaren (Actinomycete K97),glycan array binding signal (z-score),Gal(a1-3)Gal(b1-4)Glc,0.305

# — the supplement of paper PMC8728848
